According to publication PMC6212790, “How bacterial xenogeneic silencer rok distinguishes foreign from self DNA in its resident genome”:
The full ranking holds about 33,000 sequences; the median of “e-score” is about -0.037, and the highest 2% start at about 0.34. Many of the other results were omitted from the sample, so the highest values are more common in it than they were.

molecular target: T1, GST-Rok (full length) (Bacillus subtilis subsp. subtilis str. …, UniProt O34857 1-191); test: protein binding microarray; Rok is a gene silencer of Bacillus subtilis; high values mean tight binding; conditions: protein: recombinant; tags: GST (pTH5325, pDEST15-Magic modified); dsDNA, one strand shown
T1 sequence: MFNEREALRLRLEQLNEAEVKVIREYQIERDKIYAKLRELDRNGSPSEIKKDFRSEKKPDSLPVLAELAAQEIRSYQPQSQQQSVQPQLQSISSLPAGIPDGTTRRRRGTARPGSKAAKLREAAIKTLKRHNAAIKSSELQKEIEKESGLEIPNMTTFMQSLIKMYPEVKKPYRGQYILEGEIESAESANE
Summary of the method: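 Each has a 25-mer constant primer and a 35-mer variable part from a de Bruijn sequence of order 10, covering every non-palindromic 8-mer at least 32 times (palindromic 16). Preference for each 8-mer is given as a rank-based, unitless enrichment score (E-score). Its range runs from 0.5 (most favored) to −0.5 (most disfavored).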

Sequence | binding signal
GGAAATAC | 0.101 E-score
AATGGAGT | 0.0603 E-score
ATCTATTA | 0.312 E-score
ACTATAGA | 0.174 E-score
ATAACTAT | 0.407 E-score
TGTAGACA | 0.159 E-score
CTGTTATA | 0.308 E-score
CCTATTAC | 0.285 E-score
GTAGCTAC | 0.436 E-score
TATACATA | 0.37 E-score
GCAAACAA | -0.152 E-score
GAGTACGA | 0.0148 E-score
GTCCGTCA | -0.0558 E-score
AACGGTTC | 0.108 E-score
AGTTATTC | 0.069 E-score
ACTAAATA | 0.3 E-score
CAACTAGA | 0.247 E-score
CGTATATA | 0.28 E-score
TCGTAGAA | 0.131 E-score
ATACTATA | 0.396 E-score
AACCATGC | -0.0502 E-score
AGTAGATC | 0.324 E-score

Sequence | binding signal
ATACTAGG | 0.225 E-score
CTACATGC | 0.308 E-score
ATATAGGA | 0.195 E-score
CCAATTGC | 0.145 E-score
CCAAACGA | 0.042 E-score
AGAATTCA | 0.0872 E-score
ATGGTAGC | 0.287 E-score
ACAATATA | 0.298 E-score
CTACTATA | 0.399 E-score
GTATACAA | 0.308 E-score
AATCATTA | 0.158 E-score
CCCAGGCA | -0.18 E-score
ATCTACAT | 0.372 E-score
CTACATAC | 0.269 E-score
AGAGACCT | -0.154 E-score
TATAACCA | 0.27 E-score
CAACTAAA | 0.249 E-score
AAAATATA | 0.417 E-score
ATATAGTA | 0.456 E-score
AAATTATT | 0.296 E-score
ACACATGA | 0.211 E-score
CGTACTAA | 0.217 E-score

Sequence | binding signal
AGATGCAA | -0.00215 E-score
AATCTACT | 0.432 E-score
CTAAGGGA | -0.154 E-score
CAACCGGC | -0.0977 E-score
CACTACCA | 0.221 E-score
ATACTATG | 0.271 E-score
AAATATAC | 0.376 E-score
ACTGTGGA | -0.123 E-score
GTCAAAAC | 0.00409 E-score
AGCTGAAG | 0.0654 E-score
AGGTAGAT | 0.359 E-score
GTACGGCA | -0.048 E-score
CAGTACGA | -0.048 E-score
AGAAGGAC | -0.175 E-score
GGTACTAC | 0.212 E-score
CTAACGCA | 0.101 E-score
GAGTTATA | 0.222 E-score
CTATAGTC | 0.096 E-score
ACCGATAG | 0.0776 E-score
ATTATAGA | 0.353 E-score
CTGAATTA | 0.134 E-score
TGTGAGAA | 0.216 E-score

Sequence | binding signal
ATATTTGC | 0.285 E-score
AGAGTTAC | 0.152 E-score
CGTACAAC | 0.103 E-score
CCCTTTTA | -0.102 E-score
CCCGGCCG | -0.162 E-score
AGTAATAC | 0.26 E-score
CTTACCTC | 0.143 E-score
CGTGAACA | 0.0255 E-score
AACGAATT | 0.325 E-score
ATGGTATA | 0.381 E-score
ACAATGAC | 0.00584 E-score
ATTAGATC | 0.293 E-score
ATTAGTAA | 0.314 E-score
AATGTATC | 0.224 E-score
CTATTGTA | 0.381 E-score
AATCGGAA | 0.0335 E-score
AGTTCTAC | 0.383 E-score
ACCGTACT | 0.0822 E-score
ACATAGTC | 0.114 E-score
AAGTAGAT | 0.374 E-score
